This is a sample that favours compounds with a hit; in the whole collection about 6.6% have one here.
CSC inhib: cancer stem cell inhibition | cancer stem cell-like cells viability, luminescence | inhibition, % at 7.5 µM | actives 1.1% (n = 300,000); in the data active = inhibition above about 75%; tested in HMLE shEcad cells
Mdm2-MdmX inh: human Mdm2/MdmX binding inhibition | inhibition, % at 8 µM | SaOS-2 split-luciferase Mdm2/MdmX complementation, luminescence | actives 3% (n = 330,000) | AID 485346;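 active = inhibition of at least 50% at 8 µM in the primary screen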
Target sequence (O15151 whole entry, looked up): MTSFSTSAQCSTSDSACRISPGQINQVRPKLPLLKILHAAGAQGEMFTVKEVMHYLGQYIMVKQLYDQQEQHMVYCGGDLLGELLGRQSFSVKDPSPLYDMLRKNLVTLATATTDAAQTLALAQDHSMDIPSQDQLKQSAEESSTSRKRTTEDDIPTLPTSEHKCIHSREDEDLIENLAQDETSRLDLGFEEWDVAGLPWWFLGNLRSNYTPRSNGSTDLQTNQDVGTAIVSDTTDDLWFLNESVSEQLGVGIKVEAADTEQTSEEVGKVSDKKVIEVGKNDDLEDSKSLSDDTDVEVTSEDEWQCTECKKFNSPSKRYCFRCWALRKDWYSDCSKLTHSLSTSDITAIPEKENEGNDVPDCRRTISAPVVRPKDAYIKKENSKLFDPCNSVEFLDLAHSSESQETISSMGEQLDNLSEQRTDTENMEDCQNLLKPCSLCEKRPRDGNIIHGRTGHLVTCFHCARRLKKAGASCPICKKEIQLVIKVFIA
Target sequence (Q00987 whole entry, looked up): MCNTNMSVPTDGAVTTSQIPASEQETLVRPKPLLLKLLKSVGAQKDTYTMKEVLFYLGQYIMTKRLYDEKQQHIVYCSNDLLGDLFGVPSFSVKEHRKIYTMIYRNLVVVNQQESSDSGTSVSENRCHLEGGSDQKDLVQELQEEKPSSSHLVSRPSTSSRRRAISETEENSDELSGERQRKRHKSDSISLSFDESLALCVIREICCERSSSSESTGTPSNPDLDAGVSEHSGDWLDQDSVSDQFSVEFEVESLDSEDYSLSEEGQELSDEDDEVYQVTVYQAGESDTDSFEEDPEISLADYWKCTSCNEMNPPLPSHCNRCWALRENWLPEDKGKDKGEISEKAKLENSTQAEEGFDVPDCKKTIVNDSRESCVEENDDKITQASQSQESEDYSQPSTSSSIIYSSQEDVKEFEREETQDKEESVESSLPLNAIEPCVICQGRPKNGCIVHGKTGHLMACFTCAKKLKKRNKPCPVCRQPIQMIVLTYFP
GRIN3A LBD mod: NR3A (human) ligand-binding domain modulation | NR3A LBD differential scanning fluorimetry, Tm shift; 0% = protein alone, 100% = glycine-bound protein | Tm shift relative to glycine control, % at 25 µM | actives 2.5% (n = 340,000) | AID 1259313;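 active = melting temperature shift of at least 10% of the positive control shift, at one fixed dose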
Gli-Sufu block: antagonists of Gli-Sufu signaling; Sufu-KO-LIGHT fibroblasts, Gli luciferase reporter luminescence; inhibition, % at 5 µM; actives 0.74% (n = 340,000); AID 588413;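 active = inhibition above about 55%, limit read from the data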;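 note: 0% = DMSO-treated cells and 100% = wells with medium but no cells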
Beta apoptosis: beta cell apoptosis inhibition; INS-1E cytokine-induced death, ATP luminescence, 48 h; percent of positive-control rescue, neutral wells zero; actives 0.8% (n = 300,000); protection from apoptosis, % (concentration not given with the values);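 active = Every replicate reaches about 75%, or at least half do and their mean reaches it too, limit read from the data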;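 note: 0% = cytokine-treated negative control wells and 100% = positive control rescue; higher means more ATP so stronger rescue from cytokine killing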
MPTP block: permeability transition pore inhibition | isolated mouse mitochondria, Ca2+ swelling absorbance, 30 min | inhibition, % at 10 µM | actives 1.4% (n = 360,000);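 active = inhibition of 50% or more, scaled per plate between neutral and stimulator controls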;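 note: 0% = DMSO wells given calcium and 100% = 1 mM EGTA wells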
* hit, by the source's call; . = no result given.

SMILES	CSC inhib	Mdm2-MdmX inh	GRIN3A LBD mod	Gli-Sufu block	Beta apoptosis	MPTP block
O=C(COc1ccc(/C=N/NC(=O)c2ccncc2)cc1)Nc1ccccc1	-28.7	1.5	10.9*	10.0	-5.0	-0.8
COc1ccc(OC)c(CN2C(=O)CN(S(C)(=O)=O)CC2(C)C(=O)NCc2ccccc2)c1 (stereo unspecified)	.	.	.	.	.	-0.2
CCOc1ccc(-c2[nH]ncc2-c2ccc(Cl)cc2)c(O)c1	38.0	23.4	21.9*	6.0	7.6	1.4
Cc1ccc2nc(-c3ccc(NC(=O)C(C)Sc4nncs4)cc3)sc2c1 (stereo unspecified)	62.9	-104.2	14.3*	-104.8	-4.4	2.9
CCCCn1c2c(c(=N)c3ccccc31)CCC2	3.5	27.4	2.5	32.3	46.4	2.8
Cc1ccc(S(=O)(=O)N/N=C/c2c[nH]c3ccccc23)cc1	-5.2	5.6	30.6*	2.2	-5.0	13.4
COCCCNC(=O)Cc1c(C)c2c(cc(C)c3c(C(C)(C)C)coc32)oc1=O	71.4	49.6	-1.2	49.2	7.8	-0.9
Cc1cc(C)c(NS(=O)(=O)c2ccc(NC(=O)c3cccs3)cc2)c(C)c1	17.8	21.4	25.4*	-3.6	-5.4	6.3
Cc1cccc(N=C2N=C(N)c3ccccc32)c1	-2.1	47.8	-1.0	2.1	-6.0	0.5
O=C(CN1CCCC1)NC12CC3CC(CC(C3)C1)C2	-14.6	3.1	10.2*	2.3	-6.5	-1.2
COc1ccc(NC(=O)NC[C@@H]2CC[C@@H](Cc3ccc(-c4ccccc4)cc3)O2)cc1	.	16.6	11.4*	-5.2	.	2.8
CNS(=O)(=O)c1cccc(C(=O)OCC(=O)NC(C)CCc2ccccc2)c1 (stereo unspecified)	9.7	6.1	1.3	10.7	-4.0	0.8
CCOC(=O)c1cc(C#N)c(SC)nc1C	-3.7	5.2	-0.3	3.2	.	1.5
CN(C)CCN(C(=O)c1ccc2ccccc2c1)c1nc2cc3c(cc2s1)OCCO3	-3.7	2.6	12.6*	15.9	-18.1	-0.3
CNc1nc(N/N=C/c2cc3c(cc2[N+](=O)[O-])OCO3)nc(Nc2ccccc2)n1	-4.2	38.0	-2.5	15.7	98.1*	0.5
CC(=O)Nc1ccc(C=NNc2ccc([N+](=O)[O-])cn2)cc1	.	.	24.2*	-98.1	.	1.5
COc1ccc(-n2ccn(CC(=O)Nc3ccccc3OC)c(=O)c2=O)cc1	-6.1	17.4	1.5	-15.4	-5.2	-0.6
COC(=O)CSc1nnc(CSc2nc(C)cc(C)n2)n1Cc1ccco1	10.3	-12.8	13.9*	1.3	-0.3	0.7
COc1cc([N+](=O)[O-])c(OC)cc1SCc1n[nH]c(=S)n1-c1ccc(F)cc1	18.2	-9.2	1.2	5.3	3.2	3.3
O=C(c1ccc(N2CCCCC2)c([N+](=O)[O-])c1)N1CCOCC1	-5.5	2.5	-1.7	0.8	2.1	0.0
Cc1ccc(SCc2c(C(=O)N/N=C/c3cccs3)nnn2-c2nonc2N)cc1	.	.	.	.	.	0.2
Cc1ccccc1C(=O)N1CCN(c2ccc(NC(=O)c3ccc4c(c3)OCO4)cc2)CC1	77.0*	21.8	-0.3	35.9	4.3	-1.9
CC(=O)C1=C(NC(=O)c2ccccc2F)C[C@@H]2[C@H]1C2(C)C	38.2	16.9	13.6*	-18.0	-1.0	-2.5
Cc1ccccc1OCC(=O)NCCCNC(=O)c1ccco1	-0.7	-2.5	0.2	15.6	.	-1.4
OCCNc1nc(Nc2ccccc2)nc2ccccc12	3.4	10.9	0.5	6.7	5.2	11.4
SMILES	CSC inhib	Mdm2-MdmX inh	GRIN3A LBD mod	Gli-Sufu block	Beta apoptosis	MPTP block
Cc1oc(-c2ccc(Cl)cc2)nc1CN1CCC(C(=O)NCc2ccco2)CC1	-7.6	-1.3	-2.3	2.5	-7.0	-0.9
O=C(c1cc(-c2cccnc2)nc2ccccc12)N1CCN(S(=O)(=O)c2cccs2)CC1	.	35.5	-0.3	1.0	-5.4	-1.0
O=S(=O)(NCC(c1ccc2c(c1)OCO2)N1CCOCC1)c1ccc(Br)cc1 (stereo unspecified)	-11.5	33.5	0.6	10.9	0.3	-2.4
Cc1ccc(OC(=O)c2ccccc2)cc1C	.	.	0.7	9.1	.	-0.2
COc1ccccc1NC(=O)c1ccc(NC(=O)c2cc3c(s2)CCC3)cc1	-9.1	23.1	30.4*	14.7	9.9	2.5
COc1cccc(-c2nc3ccccc3s2)c1	-2.0	-118.7	2.9	-81.3	4.0	-0.8
Cc1[nH]c(=S)sc1Cc1ccc(F)cc1	-7.5	-22.4	-0.4	-16.1	1.1	-0.7
CCN1/C(=C/c2ccc3cc(C)ccc3[n+]2C)Sc2ccc3sccc3c21	.	.	-3.4	86.3*	.	34.3
Nc1nc(N)nc(-c2ccccc2O)n1	-14.5	17.3	0.1	19.3	-30.2	-1.4
COC(=O)c1c(NC(=O)/C=C/c2ccc3c(c2)OCO3)sc(C)c1C	103.2*	4.1	0.2	6.5	-4.8	3.4
O=C(Nc1ccc(Nc2ccccc2)cc1)c1ccc(Br)o1	.	-30.5	20.7*	-30.5	5.8	5.5
Cc1sc2c3ccsc3ccc2[n+]1C	17.6	11.7	0.8	-2.4	-14.4	-2.9
Cc1ccc(C(=O)N/C(=C/c2ccco2)C(=O)OCN2C(=O)c3ccccc3C2=O)cc1	7.6	6.4	-2.4	-1.7	-3.9	0.1
NC(=O)CSc1nnc(-c2ccc(S(=O)(=O)N3CCCC3)cc2)n1Cc1ccco1	-6.5	2.0	11.1*	-1.7	.	-0.4
CC(C)CC(NC(=O)C(NC(=O)C(Cc1ccc(OCc2ccccc2)cc1)NC(=O)OC(C)(C)C)C(C)C)C(N)=O (stereo unspecified)	137.7*	3.0	-0.8	1.1	-0.8	1.4
CCOc1ccc(NC(=O)Nc2cc(C)ccc2F)cc1	43.1	-160.6	-4.0	-95.3	14.9	9.5
CCOc1ccc(C(=O)Nc2ccc(NC(=O)c3ccco3)c(Cl)c2)cc1Br	5.6	3.6	39.8*	-0.5	5.0	4.4
c1coc(CNC2CCCCCCC2)c1	-11.7	22.8	10.6*	3.7	6.5	-0.8
CC(=O)CSc1ccc(-c2nc3ccccc3[nH]2)cn1	43.2	-93.0	-13.3	-102.5	79.1*	-0.8
O=C(NNC(=O)c1cc(Cl)ccc1O)c1ccc(NS(=O)(=O)c2cccs2)cc1	95.3*	26.3	6.7	-4.6	.	0.6
C=CCSc1nc(Oc2ccccc2)c2sccc2n1	23.1	37.0	15.0*	-0.5	.	2.3
Cc1ccccc1-c1cnc(C(O)c2cccc(C)c2C)[nH]1 (stereo unspecified)	.	.	.	.	.	-1.3
CC(C)(C)C(=O)NCc1ccc(C(=O)CSc2nnc3n2CCCCC3)s1	.	.	.	.	.	-0.7
Cc1cccc2[nH]c(-c3ccc(NC(=O)c4ccco4)cc3)nc12	-0.3	-127.4	31.4*	-24.6	13.1	0.0
CCCCNC(=O)CC1N=C2c3ccccc3N=C(SCC(=O)Nc3ccccc3C)N2C1=O (stereo unspecified)	.	-4.1	17.6*	2.0	-0.4	1.2
Clc1ccc(Cn2ncc3c(N4CCCCC4)ncnc32)c(Cl)c1	-3.7	29.2	3.0	9.8	9.6	.
COc1ccccc1C(=O)N1CCN(C(=O)c2oc3c(C)c(C)ccc3c2C)CC1	.	.	.	.	.	0.7
Cc1ccc(C(=O)/C=C/c2cn(CN3CCN(C)CC3)c3ccccc23)cc1	.	-148.8	38.1*	-23.8	-17.5	1.9
COc1cc(CN2CCN(c3cccc(Cl)c3)CC2)cc(OC)c1OC	92.9*	43.4	-1.2	-2.8	2.1	0.0
